The record followed here is PubChem BioAssay AID1851 (National Center for Advancing Translational Sciences (NCATS), 2009).

Among all 16,000 compounds or so, about 5,700 (36%) were called active. Another 24% or so got no clear call; they are omitted. The list shows a part of the results. A number with no mark means an inactive call. Calls follow the shape of the dose curve; as a rule, active = well fitted curve in the direction sought with a large enough effect; inconclusive = small, poorly fitted or top-dose-only effect, or effect the other way; inactive = no such curve, though single readings can be large or run the other way.
% is scaled to controls: 0 for no effect and ±100 for the full control effect.

The target in this test is Cytochrome P450 1A2 (Homo sapiens) (UniProt P05177). Description: Cytochrome panel assay with activity outcomes. To be noted: recombinant CYP, pro-luciferin dealkylation, luminescence, p450-cyp1a2; series mostly up to 57.1 µM; activity, negative = inhibition: at the top concentration.
Cytochrome P450 1A2 (Homo sapiens), sequence (P05177 whole entry, looked up): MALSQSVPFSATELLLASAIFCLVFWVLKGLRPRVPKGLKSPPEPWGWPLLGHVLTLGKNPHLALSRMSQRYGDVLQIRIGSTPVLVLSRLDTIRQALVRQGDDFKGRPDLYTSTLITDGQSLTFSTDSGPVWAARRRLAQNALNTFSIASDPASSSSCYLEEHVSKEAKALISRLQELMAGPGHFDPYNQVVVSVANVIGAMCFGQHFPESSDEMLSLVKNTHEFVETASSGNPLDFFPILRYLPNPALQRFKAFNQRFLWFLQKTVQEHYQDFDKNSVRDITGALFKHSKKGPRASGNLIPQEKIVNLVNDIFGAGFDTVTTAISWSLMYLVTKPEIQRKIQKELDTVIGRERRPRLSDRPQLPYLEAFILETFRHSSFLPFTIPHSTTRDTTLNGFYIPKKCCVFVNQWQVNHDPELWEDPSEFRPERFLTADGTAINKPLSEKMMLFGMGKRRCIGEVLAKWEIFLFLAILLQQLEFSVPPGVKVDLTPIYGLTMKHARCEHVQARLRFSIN
Turning to `O=c1cc(N2CCC(Cc3ccccc3)CC2)[nH]c(=O)n1C1CCCCC1`, the “activity, negative = inhibition” value is -3.97%. Consider `CC(C)(C)C(=O)[C@H]([C@@H](c1ccccc1)N1CCOCC1)N1CCOCC1`, for which the “activity, negative = inhibition” value is -6.91% [at 11.4 µM]. Consider `Clc1ccccc1-c1nccc(NCc2ccccc2)n1`, for which the AC50 is 3.16 µM (active).

On to `Cc1cc(C(=O)NNCc2ccccc2)no1`, for which the AC50 was 12.6 µM (active). Turning to `Cc1cccc(CNc2nc(-c3cccnc3)nc3ccccc23)c1`, the half-maximal activity concentration (AC50) (in general, the concentration at which the activity in the assay is half-maximal) is 0.631 µM (active). On the same count and under the same terms, then `CCOC(=O)c1cccc(C(=O)OCC)n1`, with 12.6 µM (active). Regarding `O=S(=O)(O)[C@@H](CO)c1ccccc1` (tested in a mixture with another compound), the “activity, negative = inhibition” value was -1.9% [at 2.29 µM]. Still for that read-out and setting: then `Cc1ccc(CCN2CC(C(=O)NC3CCCC3)CC2=O)cc1` (stereo not given), with -27.7%. On to `O=C(CN1C(=O)c2cccc3cccc(c23)C1=O)N1CCCCCC1`, for which the AC50 was 14.1 µM (active). `CN(C)CCOC(=O)c1ccc(N)cc1`: the activity, negative = inhibition was 1.14% [at 11.4 µM]. Regarding `CS(=O)(=O)N1CCC2(CCCN(c3ccncc3)C2)CC1`, the “activity, negative = inhibition” value was -11.4%. On the same count and under the same terms, then `COC(=O)[C@H](C)NC(=O)C/C=C\[C@@H](C)[C@H]1C=C[C@H](O)[C@@H](CO)O1`, with -5.17% [at 11.4 µM]; and `CCC1Oc2ccccc2N(CC(=O)NCCCN2CCCCC2C)C1=O` (stereo not given), with -4.11%.

Regarding `NCCc1ccn[nH]1`, the “activity, negative = inhibition” value is -2.19% [at 25.6 µM]. With `CCCSc1nnc(CSc2nc3nc(C)cc(C)n3n2)o1`, the “activity, negative = inhibition” value is 0.494%.

Turning to `Cc1cccc(CNc2ccnc(-c3ccoc3)n2)c1`, the AC50 is 2 µM (active). On the same count and under the same terms, with `O=c1c(-c2cccc(Cl)c2)nc2cncnc2n1Cc1ccccc1Cl` the figure was 2 µM (active); with `N#C/C(=C\c1ccc(O)c(O)c1)C(=O)NCCc1ccccc1`, 10 µM (active). Take `CC(C)(C)n1nnnc1C(c1cccnc1)N(Cc1ccccc1)Cc1ccco1` (stereo not given): the “activity, negative = inhibition” value is -11.9%. Still for that read-out and setting: with `[O-][N+](CCO)(CCO)c1ncnc2nc[nH]c12` the figure was -5.88% [at 11.4 µM]; with `Cc1nc(CN2CCCCC2)c(O)c(=O)[nH]1`, -7.06% [at 11.4 µM]; with `CC(C)=CCC/C(C)=C/CO/N=C1/C[C@@H](O)[C@@H](O)[C@@H]2[C@@H]3C(=O)N(C(C)(C)C)C(=O)[C@H]3CC[C@@H]12`, -0.662% [at 11.4 µM]. Regarding `COc1ccc(/C=N\NC(=O)C2C(=O)NCC2c2ccccc2)cc1O` (stereo not given), the AC50 result was “inactive”. On the same count and under the same terms, then `CC1(C)CC(=O)C/C(=N/NC(=O)CCCOc2ccc(Cl)cc2Cl)C1`, with 15.8 µM (active). Same read-out and setting: then `Cl/C(=C\n1cncn1)c1ccc(Cl)cc1Cl`, with 0.0631 µM (active). Regarding `O=C(Nc1c(C(=O)N2CCCCC2)cnn1-c1ccccc1)c1ccco1`, the “activity, negative = inhibition” value was -12.5%.

Consider `Cc1ccccc1-c1nc(N(C)C)c2ccccc2n1`, for which the half-maximal activity concentration (AC50) is 0.631 µM (active). With `Cc1ccccc1-c1cc(N(C)C)ncn1`, the AC50 is 2 µM (active). On the same count and under the same terms, then `Cn1cccc1C(=O)C(=O)Nc1cccc(Cl)c1Cl`, with 17.8 µM (active); and `O=S(=O)(NCc1cc(-c2ccccc2)no1)c1ccc(Cl)cc1`, with 7.08 µM (active).

For the compound `CC(=C\C(=O)O)/C(=C/c1ccccc1)C(=O)O`, the “activity, negative = inhibition” value was -20.1%. The same measure, in the same setting: with `O=C(Nc1ccc(OC(=O)c2cccnc2)cc1)c1cccnc1` the figure was -22.8%.

As for `COc1cc(C)ccc1OCCOc1cc(C)ccc1Cl`, the “activity, negative = inhibition” value was -29.1%.

As to `CCCCCn1c(CN2CCN(c3cc(Cl)ccc3C)CC2)nc2c1c(=O)[nH]c(=O)n2C`, the “activity, negative = inhibition” value was -2.23%.

Consider `O=c1c(-c2ccccc2)nc2cncnc2n1-c1ccccc1`, for which the AC50 is 5.01 µM (active). Take `C[C@@H](c1ccccc1)N1C(=O)[C@@H]2[C@H]3C(=CC[C@H]2C1=O)C(=O)[C@H]1O[C@H]1[C@H]3O`: the activity, negative = inhibition was -2.35% [at 11.4 µM]. With `COCC(C)NCc1cccc([N+](=O)[O-])c1` (stereo not given), the “activity, negative = inhibition” value was -12.9%. Same read-out and setting: then `Nc1nc2c(c(=O)[nH]1)CN(c1ccc(S(N)(=O)=O)cc1)CN2`, with 8.8% [at 2.29 µM]. `COc1ccccc1CN1CCC2(CCNCC2)CC1`: the “activity, negative = inhibition” value was -5.13%. With `Clc1ccc(Cn2c(CN3CCCC3)nc3ccccc32)cc1`, the AC50 was 10 µM (active). Same read-out and setting: then `CN(C)C(=O)c1ccc(-c2cncnc2NCc2cccs2)cc1`, with 20 µM (active). Regarding `CCOc1ccc2nc(NC(=O)c3ccc(S(=O)(=O)N4CCOCC4)cc3)sc2c1`, the “activity, negative = inhibition” value is -13.6%. On the same count and under the same terms, with `Cc1ccc(S(=O)(=O)N(CCCN2CCCC2=O)Cc2cc3c(C)ccc(C)c3[nH]c2=O)cc1` the figure was -21%.

In the case of `CCOC(=O)c1c2ccc(OCC(=O)N/N=C/c3ccc(Cl)cc3)cc2n2ccccc12`, the AC50 was 3.16 µM (active). Take `COc1ccccc1CNc1ccnc(-c2ccc(C(=O)N(C)C)cc2)n1`: the AC50 is 12.6 µM (active). Turning to `NCCNC(=O)c1ncsc1-c1cccc(F)c1`, the concentration at half-maximal activity (AC50) was 10 µM (active). As for `COc1ccc(-n2c(=O)c(-c3ccc(Cl)cc3)nc3cnc(N4CCOCC4)nc32)cc1`, the AC50 was 15.8 µM (active). Turning to `CC(CCc1ccccc1)NC(=O)C(=O)NCCO` (stereo not given), the “activity, negative = inhibition” value was -14%. As for `CCn1cnc2sc(C(=O)N3CCN(c4ccc(OC)cc4)CC3)c(C)c2c1=O`, the “activity, negative = inhibition” value was 2.44%. Turning to `COC(=O)C1=C(C)NC2=C(C(=O)CCC2)C1c1cn(Cc2ccc(Cl)cc2Cl)nc1-c1ccccc1` (stereo not given), the “activity, negative = inhibition” value is -11.8%.

`Cc1cc(NC(=O)Nc2ccc(N(C)C)cc2)c2cc(F)cc(F)c2n1`: the AC50 was 0.126 µM (active). On to `COC(=O)Cn1nc(-c2ccccc2)n(-c2ccccc2)c1=S`, for which the half-maximal activity concentration (AC50) was 15.8 µM (active). Turning to `CC[C@H](CN(C)C)C(=O)c1ccco1`, the activity, negative = inhibition is -9.05% [at 11.4 µM]. The same measure, in the same setting: then `COc1ccc(O[C@H]2C=C[C@@H](c3ccccc3)O[C@@H]2CO/N=C(\C)CCN2CCCc3nc(C)c(C)cc32)cc1`, with -4.49% [at 11.4 µM]; and `CC(=O)OC[C@@H]1O[C@H](C/C=N\O[C@@H](C)c2cn([C@H]3COC[C@H]3O)nn2)C=C[C@@H]1OC(C)=O`, with -4.99% [at 11.4 µM]. As for `O=C(c1ccco1)N1CCC2(CC1)CCN(C(c1ccccc1)c1ccccc1)CC2`, the “activity, negative = inhibition” value is -6.96%. For `Cn1c(=O)c2c(nc(Cc3ccccc3)n2CC(=O)O)n(C)c1=O`, the activity, negative = inhibition is -13.2% [at 2.29 µM]. The same measure, in the same setting: with `N[C@@H](CSC(=O)c1ccccc1)C(=O)O` the figure was -14.7% [at 11.4 µM]; with `CCOCCCN1C(=O)CN(C2CCCCC2)C(=O)C1c1ccc(OCC)c(OC)c1` (stereo not given), 1.09%. Turning to `Cc1ccc(OCC(=O)Nc2ccc(Cl)cc2)c(-n2nc3ccccc3n2)c1`, the AC50 is 3.55 µM (active).
